Active and inactive are the calls of the source. The calls were made as follows: active = hit-call score of the fitted dose curve at least 0.9, where 1 is the maximum; inactive = score below 0.9.

By AC50 is commonly meant the concentration giving half of the maximal activity seen.

Hypoxia-inducible factor 1-alpha (Homo sapiens), sequence (Q16665 whole entry, looked up): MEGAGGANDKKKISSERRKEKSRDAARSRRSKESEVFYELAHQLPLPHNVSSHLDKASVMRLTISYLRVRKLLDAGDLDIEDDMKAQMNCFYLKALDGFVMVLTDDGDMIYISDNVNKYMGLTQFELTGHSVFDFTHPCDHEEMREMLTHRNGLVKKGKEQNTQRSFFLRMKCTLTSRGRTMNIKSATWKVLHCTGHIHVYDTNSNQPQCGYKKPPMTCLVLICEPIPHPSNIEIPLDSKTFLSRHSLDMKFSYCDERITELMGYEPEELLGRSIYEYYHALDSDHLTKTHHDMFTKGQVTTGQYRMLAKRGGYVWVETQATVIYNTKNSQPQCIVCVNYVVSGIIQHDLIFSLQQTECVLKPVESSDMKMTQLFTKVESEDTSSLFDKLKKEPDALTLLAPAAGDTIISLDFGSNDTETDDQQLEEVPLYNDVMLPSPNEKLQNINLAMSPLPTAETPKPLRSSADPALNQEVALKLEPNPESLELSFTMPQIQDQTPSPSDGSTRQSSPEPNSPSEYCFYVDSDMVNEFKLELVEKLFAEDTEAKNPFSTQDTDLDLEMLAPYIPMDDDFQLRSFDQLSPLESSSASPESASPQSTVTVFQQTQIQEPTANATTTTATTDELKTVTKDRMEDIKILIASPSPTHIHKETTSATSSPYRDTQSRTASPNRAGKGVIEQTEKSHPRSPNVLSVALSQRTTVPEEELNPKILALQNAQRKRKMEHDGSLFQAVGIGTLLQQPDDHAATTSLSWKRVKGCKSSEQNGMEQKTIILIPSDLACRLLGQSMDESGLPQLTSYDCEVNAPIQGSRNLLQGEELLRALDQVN

The assay concerns the target Hypoxia-inducible factor 1-alpha (Homo sapiens) (UniProt Q16665). As to the kind of experiment: ATG_HIF1a_CIS: Attagene CIS-FACTORIAL HepG2 Assay for human Hypoxia Inducible Factor 1 (HIF1A) (AID 2282951). As to conditions: HepG2 Attagene cis-factorial HIF1a reporter transcription; actives raise or lower the signal. As for the experimental part: ATG_CIS is a cell-based, multiplexed-readout assay that uses HepG2, a human liver cell line, with measurements taken at 24 hours after chemical dosing in a 24-well plate.ATG_HIF1a_CIS is one of 52 assay component(s) measured or calculated from the ATG_CIS assay. It is designed to make measurements of mRNA induction, a form of inducible reporter, as detected with fluorescence intensity signals by Reverse transcription polymerase chain reaction (RT-PCR) and Capillary electrophoresis technology.Data from the assay component ATG_HIF1a_CIS was analyzed into 1 assay endpoint. This assay endpoint, ATG_HIF1a_CIS, was analyzed with bidirectional fitting relative to DMSO as the negative control and baseline of activity. Using a type of inducible reporter, measures of mRNA for gain or loss-of-signal activity can be used to understand the reporter gene at the transcription factor-level as they relate to the gene HIF1A. Furthermore, this assay endpoint can be referred to as a primary readout, because this assay has produced multiple assay endpoints where this one serves a reporter gene function. To generalize the intended target to other relatable targets, this assay endpoint is annotated to the dna binding intended target family, where the subfamily is basic helix-loop-helix protein.
Human liver HepG2 cells are transiently transfected with multiple reporter transcription units (MRTUs) in 6-well plates using FuGene 6 reagent (Roche; 3 ml FuGene/1 mg DNA). The MRTU constructs are regulated by a cis-regulating element (promoter). […] A major difference between the CIS and TRANS system is that in CIS activities of endogenous TFs are measured, whereas the TRANS assay evaluates changes in activities of exogenous, chimeric NR-Gal4 proteins. […] At the end of 24 hour incubation, total RNA was isolated using TriZol reagent (Invitrogen). The isolated RNA is then reverse-transcribed using oligo(dT) primer and Mo-MLV reverse transcriptase (Invitrogen) with DNAse I (Ambion) treatment for 30 min. The one-tenth of the produced cDNA was amplified by PCR using Taq DNA polymerase (Invitrogen) and two reporter sequence-specific primers. The PCR products were fluorescently labeled by primer extension with 6-arboxyfluorescein (6-FAM) 5'-labeled reporter sequence-specific primer (2 min at 95 C, 20 s at 68 C and 10 min at 72 C) and these products were digested with 5U of HpaI (New England Biolabs) for 2h at 37 C. The fragments were purified using Qiaquick PCR columns (Qiagen), analyzed on an ABI 3130xL genetic analyzer (Applied Biosystems) with peak positions identified by using a set of X-rhodamine (ROX)-labeled MapMarker1000 molecular weight standards (BioVentures). The raw capillary electrophoresis data was processed using Attagraph software (Attagene).
For `Cc1c[nH]c(=O)[nH]c1=O`, the result was inactive.

Take `CCCCCCCOC(=O)c1ccc(O)cc1`: the AC50 is 59.9 µM (active).

`CCCCC1CCC(=O)O1` (stereo not given): the call was inactive.

Turning to `CCOB(OCC)OCC`, the result was inactive.

As to `CC=C(C)C=CC=C(C)C`, the call was inactive.

For `CC(C)c1ccc2ncccc2c1`, the result was inactive.

`CCCCCCC=O`: the result was inactive.

With `CCCCc1ccc(Cl)cc1`, the result was inactive.

As to `C1CCSC1`, the call was inactive.

In the case of `CO[Si](C)(C)OC`, the outcome was inactive.

As to `COC(C=C(C)CCC=C(C)C)OC`, the call was inactive.

With `CN(C)c1ccc2nc3ccc(=[N+](C)C)cc-3sc2c1`, the AC50 was 0.766 µM (active).

With `O=C1c2ccccc2C(=O)c2cc(S(=O)(=O)O)ccc21`, the result was inactive.

For `CC1=CP(=O)(c2ccccc2)CC1` (stereo not given), the compound was called inactive.

For `CC1=C(O)C(=O)C(C)O1` (stereo not given), the outcome was inactive.

Regarding `CCOC(=O)CC(=O)c1ccccc1`, the outcome was inactive.

For `CC1=NN(c2ccc(S(=O)(=O)O)cc2)C(=O)C1N=Nc1ccccc1` (stereo not given), the compound was classed as inactive.

Take `CCCCCC(=O)OCC`: the result was inactive.

On to `Cc1cccc(C(C)(C)C)c1O`, for which the outcome was inactive.

In the case of `Nc1cccc(N)n1`, the compound was called inactive.

Take `C=CC(=O)O[C@H]1C[C@@H]2CC[C@@]1(C)C2(C)C`: the compound was called inactive.

In the case of `COCC(=O)O`, the result was inactive.

On to `CC(=O)OCc1ccccc1`, for which the call was inactive.

Consider `CC1OC(=O)C(C)OC1=O` (stereo not given), for which the AC50 was 26.6 µM (active).

On to `CCCC(CC)c1ccccc1` (stereo not given), for which the compound was called inactive.

Take `CN(C)Cc1cc(CN(C)C)c(O)c(CN(C)C)c1`: the compound was classed as inactive.

As to `Nc1ccc(C(=O)O)cc1`, the compound was called inactive.

`Cc1ccccc1CCO`: the compound was classed as inactive.

As to `COc1ccc(C(=O)/C(Br)=C\C(=O)O)cc1`, the AC50 was 56.1 µM (active).

For the compound `N#Cc1ccc(C2CCCc3cncn32)cc1` (stereo not given), the outcome was inactive.

Regarding `CCCCOCC(C)O` (stereo not given), the call was inactive.

Regarding `c1ccc2sc(SSN3CCOCC3)nc2c1`, the AC50 is 32.2 µM (active).

Take `CCCCCCCO`: the call was inactive.

As for `CCCC1CCCC(=O)O1` (stereo not given), the result was inactive.

Consider `O=C(OCCc1ccccc1)c1ccccc1`, for which the outcome was inactive.

As to `CC(C)C(=O)OCCOc1ccccc1`, the compound was called inactive.

With `CCCCCC1=CCCC1=O`, the result was inactive.

`C/C=C/C=C/CCCCCCCO`: the call was inactive.

With `O=C(C=Cc1ccccc1)OCCc1ccccc1`, the result was inactive.

Regarding `C=C(C)C1CC=C(C)C(OC(C)=O)C1` (stereo not given), the compound was called inactive.

These data come from PubChem BioAssay (EPA / NIEHS).
